High-throughput results deposited in PubChem BioAssay by Johns Hopkins Ion Channel Center.
KCNQ2 block – rat KCNQ2 potassium channel inhibitors, primary screen, cell-based, CHO-K1, FluxOR thallium flux, B-score | Potassium voltage-gated channel subfamily KQT member 2 (Rattus norvegicus), O88943 | 20 min; stronger effect = lower value | B-score at 10 µM | 1.1% of 310,000 active | AID 2156, 2009;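 active = fluorescence ratio B-score at most minus 3 library SDs, with starting brightness B-score within 2 library SDs, cut at about -5.5 in these data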
KCNQ2 enhance – potentiators of rat KCNQ2 potassium channel. CHO-K1 KCNQ2, FluxOR thallium flux fluorescence; stronger effect = higher value. B-score at 10 µM. 0.54% of 310,000 active;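 active = fluorescence ratio B-score at least 3 SD of library B-scores, with initial fluorescence B-score within 3 of them, cut at about 5.3 in these data; same plate scores as AID 2156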;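 note: B-score of peak minus minimum over baseline fluorescence ratio after K+ and Tl+ stimulus; positive B-score means potentiation of KCNQ2 with more thallium influx and brighter signal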
* hit, by the source's call. Shown are actives, neighbours in structure and some others; about 1.6% of the full set was active somewhere.

Results for Cn1ncc(Br)c1C(=O)NC1CCCCCC1 ?
KCNQ2 block: inactive; KCNQ2 enhance: 0.29

What do the screens show for `Cc1ccc(-n2cc(S(=O)(=O)c3ccc(C)cc3)[nH]c2=O)cc1`?
KCNQ2 block: inactive

Results for CO/N=C/c1cc([N+](=O)[O-])ccc1Sc1ccc(C)cc1 ?
KCNQ2 block: -7.4*; KCNQ2 enhance: -7.4

How did Cc1nc2ccccn2c1C(=O)CSc1cccc(Cl)c1 do in these assays?
KCNQ2 block: inactive

What do the screens show for `Cc1cccc(NC(=O)c2cc(-c3ccc(C)s3)nc3ccccc23)n1`?
KCNQ2 block: -7.5*; KCNQ2 enhance: -7.5

Results for CCC(=O)c1ccc(OCC(O)CN(CCc2ccccc2)Cc2ccccc2)cc1 (stereo not drawn) ?
KCNQ2 block: -7.6*; KCNQ2 enhance: -7.6

How did O=C(CSc1nnc(-c2ccc(O)cc2)n1Cc1ccco1)c1cccs1 do in these assays?
KCNQ2 block: inactive; KCNQ2 enhance: 0.02

Results for S=C(Cc1cccnc1)N1CCOCC1 ?
KCNQ2 block: inactive; KCNQ2 enhance: 0.07

How did COc1ccc([C@@H]2COc3c(ccc4c3C=CC(C)(C)O4)C2)c(OC)c1 do in these assays?
KCNQ2 block: -6.3*; KCNQ2 enhance: -6.3

How did COc1ccc(N(C)S(=O)(=O)c2cccc(C(=O)Nc3cc(OC)ccc3OC)c2)cc1 do in these assays?
KCNQ2 block: inactive

Results for C=CCN(CC=C)C(=S)NC(=O)c1ccc([N+](=O)[O-])cc1 ?
KCNQ2 block: inactive; KCNQ2 enhance: 7.2*

Results for CCCN(CC(=O)Nc1ccccc1C)C(=O)c1ccc(NC2CC2)c([N+](=O)[O-])c1 ?
KCNQ2 block: inactive; KCNQ2 enhance: 0.21

Results for COc1ccc(C2NC(=O)NC(C)=C2C(=O)OCC2CCCCC2)cc1OC (stereo not drawn) ?
KCNQ2 block: inactive; KCNQ2 enhance: 2.9

What do the screens show for `CCc1noc(C)c1C(=O)NC1CC(C)(C)Cc2c1cnn2-c1ccccc1` (stereo not drawn)?
KCNQ2 block: inactive; KCNQ2 enhance: 0.87

How did COc1c(/C=N/Nc2nc(N3CCCCC3)nc(N3CCCCC3)n2)cccc1[N+](=O)[O-] do in these assays?
KCNQ2 block: inactive

What do the screens show for `Cc1nn(-c2ccccc2)c(N)c1-c1ccccc1`?
KCNQ2 block: inactive

How did CCn1c(/C=C/c2ccccc2)nc2ccccc21 do in these assays?
KCNQ2 block: inactive

How did COc1cc(C2C3C(=O)N(Cc4ccccc4)C(=O)C3ON2c2ccccc2)cc(OC)c1OC (stereo not drawn) do in these assays?
KCNQ2 block: -6.4*; KCNQ2 enhance: -6.4

What do the screens show for `O=C(NCc1ccc(F)cc1)C(=O)NCC1OCCCN1S(=O)(=O)c1cccs1` (stereo not drawn)?
KCNQ2 block: inactive

What do the screens show for `O=C(NCCCN1CCOCC1)c1ccccc1N1C(=O)[C@@H]2Cc3c([nH]c4ccccc34)C(c3ccc(F)cc3)N2C1=O` (stereo partly drawn)?
KCNQ2 block: -7.1*; KCNQ2 enhance: -7.1

How did CCn1c(SCC(=O)NC(=O)NCc2ccco2)nc2sc(C)c(C)c2c1=O do in these assays?
KCNQ2 block: inactive; KCNQ2 enhance: 6*

Results for O=C(c1oc2ccccc2c1CSCc1ccccc1)N1CCN(c2ncccn2)CC1 ?
KCNQ2 block: -6.2*; KCNQ2 enhance: -6.2

What do the screens show for `CCCCN(CCCC)C(=S)NC(=O)c1ccccc1Cl`?
KCNQ2 block: inactive; KCNQ2 enhance: 19*

How did CC(C)(C)OC(=O)N1CCC(CC2CC(c3cccc(Br)c3)=NO2)(C(=O)NCC2CCCCC2)CC1 (stereo not drawn) do in these assays?
KCNQ2 block: -8.1*; KCNQ2 enhance: -8.1

What do the screens show for `CCCN(CCC)CCNC(=O)C1(O)c2ccccc2NC(=O)N1c1cccc(OC)c1` (stereo not drawn)?
KCNQ2 block: inactive; KCNQ2 enhance: 0.07

What do the screens show for `CN(C)CCCN(C(=O)c1cc(-c2cccs2)nc2ccccc12)c1nc2ccc(F)cc2s1`?
KCNQ2 block: inactive

What do the screens show for `CCC(C)NC(=O)CCc1c(C)nc2c(c(C)nn2-c2ccccc2)c1C` (stereo not drawn)?
KCNQ2 block: inactive; KCNQ2 enhance: 1.9

How did O=C(NCc1cccc(C(F)(F)F)c1)C1CC2Cn3c(nc4ccccc43)C2N1Cc1ccccc1 (stereo not drawn) do in these assays?
KCNQ2 block: inactive

How did COc1ccccc1/C=C/C(=O)Nc1nc(N)n(-c2ccccc2)n1 do in these assays?
KCNQ2 block: inactive; KCNQ2 enhance: 0.54

Results for Cn1c(SCC(=O)Nc2ccc(Cl)cc2F)nnc1-c1ccco1 ?
KCNQ2 block: -5.8*; KCNQ2 enhance: -5.8

Results for COc1ccc(CNC(=O)CSc2nnc3c(Cl)cc(C(F)(F)F)cn23)cc1OC ?
KCNQ2 block: inactive; KCNQ2 enhance: 0.28

What do the screens show for `COc1cc(OC)c(S(=O)(=O)Nc2ccc(C)cn2)cc1NC(C)=O`?
KCNQ2 block: inactive; KCNQ2 enhance: 0.06

What do the screens show for `COc1ccc(/C(N)=N/OC(=O)CC2CCCCC2)cc1OC`?
KCNQ2 block: inactive; KCNQ2 enhance: 0.35

What do the screens show for `COc1cc(NC(=O)c2ccno2)cc(C(=O)Nc2cccc(C(F)(F)F)c2)c1`?
KCNQ2 block: inactive

How did C=CCn1c(SCC(=O)NCc2ccccc2)nnc1-c1ccccc1O do in these assays?
KCNQ2 block: inactive

How did CSc1ccc(-c2sc(Nc3cccc4ccccc34)n[n+]2-c2ccccc2)cc1 do in these assays?
KCNQ2 block: -5.6*; KCNQ2 enhance: -5.6

Results for CCSc1nc(=S)cc(C)[nH]1 ?
KCNQ2 block: inactive; KCNQ2 enhance: 13*

What do the screens show for `COC(=O)N1C/C=C\C(c2ccc(OC)cc2)N(Cc2ccc(F)cc2)C(=O)C1` (stereo not drawn)?
KCNQ2 block: inactive; KCNQ2 enhance: 1.3

How did Cc1cccc(C(C)C)c1NC(=O)C(C)OC(=O)Cc1n[nH]c(=O)c2ccccc12 (stereo not drawn) do in these assays?
KCNQ2 block: -6.7*; KCNQ2 enhance: -6.7

Results for COc1ccccc1NC(=O)COc1ccc2ccccc2c1 ?
KCNQ2 block: inactive

Results for CCOC(=O)C1(CCc2ccccc2)CCN(Cc2ccn[nH]2)CC1 ?
KCNQ2 block: inactive

Results for O=C(CSc1ncnc2c1oc1ccccc12)c1cccs1 ?
KCNQ2 block: inactive; KCNQ2 enhance: 0.98

Results for COc1ccc(-c2nn(-c3ccccc3)cc2/C=C/C(=O)N2CCN(c3ccccn3)CC2)cc1 ?
KCNQ2 block: inactive

Results for CCCN(C(=S)Nc1ccccc1)C1CCS(=O)(=O)C1 (stereo not drawn) ?
KCNQ2 block: inactive

Results for COc1cccc(-c2cc3nc4c(c(NCC(C)(C)CN(C)C)n3n2)CCCC4)c1 ?
KCNQ2 block: -7.7*; KCNQ2 enhance: -7.7

How did Cc1nn(Cc2ccc([N+](=O)[O-])cc2)c(=O)n1-c1ccccc1 do in these assays?
KCNQ2 block: inactive; KCNQ2 enhance: 0.03

Results for c1ccc2c(Nc3nc4c(s3)CCCC4)cccc2c1 ?
KCNQ2 block: -7.4*; KCNQ2 enhance: -7.4

How did CC(C)NC(=O)CC(c1ccccc1)c1cc(Br)ccc1O (stereo not drawn) do in these assays?
KCNQ2 block: inactive; KCNQ2 enhance: 2.8

How did Cc1cc(C)nc(SCc2nnc(SCc3ccc([N+](=O)[O-])cc3)n2Cc2ccco2)n1 do in these assays?
KCNQ2 block: -5.8*; KCNQ2 enhance: -5.8

How did O=C(CSc1nc(-c2ccccc2)cc(=O)[nH]1)Nc1ccc(F)c(F)c1 do in these assays?
KCNQ2 block: inactive
